MCF10A rerep: A quantitative high throughput screen for small molecules that induce DNA re-replication in MCF 10a normal breast cells. MCF 10A DNA re-replication, Hoechst nuclear intensity, 48 h. Potency, µM (top dose mostly 46.1 µM), usual class: activators. 2.9% of 350,000 active. AID 624296, 2012; also: nearly all actives have a fitted effect of over 50% in size
KB-3-1 tox: qHTS assay for MDR1-selective chemotherapeutics: Primary screen using the parental adenocarcinoma cell KB-3-1; 1.4% of 400,000 active; KB-3-1 viability, CellTiter-Glo ATP luminescence, 72 h; Potency, µM (highest dose often 46.1 µM), usual class: cytotoxic; also: nearly all actives have a fitted effect of over 60% in size
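Luminescent ATP read-out (CellTiter-Glo) measures survival of drug-naive KB-3-1 cells after 72 h compound exposure at 37 °C. Titration series was screened from lowest to highest concentration, with DMSO vehicle plates as background controls.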
HT1080 IDH1KD tx: qHTS for induction of synthetic lethality in tumor cells producing 2HG: qHTS for the HT-1080-IDH1KD cell line. AID 686971, 2013. 2% of 360,000 active. HT-1080 IDH1 knockdown viability, ATP luminescence, 48 h. Potency, µM (doses to about 46.1 µM), actives largely listed as cytotoxic
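CellTiter-Glo luminescence after 48 h compound exposure at 37 degrees C of IDH1-knockdown HT-1080 cells in 5% FBS RPMI. %Activity scaled between DMSO wells and cell-free media wells, with curves fitted and assigned curve classes.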
KB-V1 cytotox: qHTS assay for MDR1-selective chemotherapeutics: Primary screen using the drug-selected MDR subline cells KB-V1 | KB-V1 MDR cells viability, CellTiter-Glo, 72 h | Potency, µM (doses to about 46.1 µM), most hits filed as cytotoxic | 3.4% of 400,000 active; also: nearly all actives have a fitted effect of over 60% in size
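Luminescent ATP read-out (CellTiter-Glo, 10 min) measures survival of drug-selected KB-V1 MDR cells after 72 h, 37 degrees C compound exposure. Medium: phenol-red-free DMEM, 10% FBS. Values from fitted concentration-response curves.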
HT1080-NT tox: qHTS for induction of synthetic lethality in tumor cells producing 2HG: qHTS for the HT-1080-NT fibrosarcoma cell line; HT-1080-NT fibrosarcoma viability, CellTiter-Glo ATP luminescence, 48 h; Potency, µM (top dose mostly 46.1 µM), usual class: cytotoxic; 1.6% of 360,000 active;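 also: NT is the 2HG producing partner of a matched IDH1 knockdown line; nearly all actives have a fitted effect of over 55% in size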
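Fibrosarcoma NT cells, 750 per well in 5% FBS RPMI, were exposed to compound for 48 hours. Viability: CellTiter-Glo luminescence.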
SW480 rereplic: A quantitative high throughput screen for small molecules that induce DNA re-replication in SW480 colon adenocarcinoma cells. SW480 DNA re-replication, Hoechst DNA content imaging, 48 h. Potency, µM (series often up to 46.1 µM), usual class: activators. 1.8% of 340,000 active; also: nearly all actives have a fitted effect of over 55% in size
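SW480 cells exposed to compounds for 48 hr at 37 C, 5% CO2, then Hoechst-stained 40 min. Nuclear DNA content imaged by fluorescence scanning (405 nm excitation, 500-530 nm emission); re-replication scored as increased high-intensity nuclei.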
Large screens that a line does not name were inactive. In the library only some 7.9% were active in any assay of this set; here they are far more common. Calls follow the shape of the dose curve; as a rule, active = well fitted curve in the direction sought with a large enough effect; inconclusive = small, poorly fitted or top-dose-only effect, or another doubt; inactive = no such curve, though single readings can be large; an effect the other way counts as inactive or inconclusive.

CN(CC(=O)Nc1ccc(S(=O)(=O)N2CCCC2)cc1)Cc1ccc(Cl)cc1Cl	KB-V1 cytotox 13µM (no result: SW480 rereplic)
Cc1ccccc1C(=O)N1CCN(c2ccc(NC(=S)NC(=O)c3cccs3)cc2)CC1	KB-3-1 tox inconclusive, HT1080-NT tox inconclusive, SW480 rereplic inconclusive
CCN(CC)C(=O)c1sc(NC(=O)c2ccc(Br)o2)c(C(=O)OC)c1C	MCF10A rerep inconclusive, KB-V1 cytotox 9.2µM
Cc1onc(-c2ccccc2)c1C(=O)Nc1sc2c(c1C(N)=O)CCC2	KB-V1 cytotox inconclusive
Cn1c(CN2CCOCC2)nc2cc(NC(=O)c3ccccc3[N+](=O)[O-])ccc21	KB-V1 cytotox inconclusive (no result: MCF10A rerep, HT1080 IDH1KD tx, HT1080-NT tox, SW480 rereplic)
Cc1cc(F)ccc1-c1cc(C(=O)NC2CCCCC2)[nH]n1	none (no result: MCF10A rerep, SW480 rereplic)
CC(C)C[C@H]1CNC(=S)N1CC1CCCN1C[C@H](CC(C)C)N1C[C@H](Cc2ccc(O)cc2)N(CC2CCCCCC2)C1=S (some centres undefined)	KB-3-1 tox inconclusive, KB-V1 cytotox inconclusive, SW480 rereplic inconclusive
CCOC(=O)Cc1csc(NC(=O)c2ccc(S(=O)(=O)N3CCCCC3)cc2)n1	KB-V1 cytotox 15µM
Cc1nc2sc(C(=O)c3ccccc3)c(N)c2c(C)c1C	KB-V1 cytotox inconclusive
CC(C)[C@H](NC(=O)OCc1ccccc1)C(=O)OCC(=O)N1CCN(c2ccccc2)CC1	KB-3-1 tox inconclusive, KB-V1 cytotox inconclusive
O=C(OC(C(=O)NC1CCCCC1)c1ccc(C(F)(F)F)cc1)c1ccco1 (centres undefined)	KB-V1 cytotox inconclusive
CCCC(=O)N1CCN(c2nc3ccc(Cl)cc3s2)CC1	MCF10A rerep inconclusive, KB-3-1 tox 18µM, KB-V1 cytotox inconclusive
CCCC1OC(c2cc3c(cc2Cl)OCO3)OCC1CC (centres undefined)	HT1080-NT tox inconclusive
COC(=O)c1cc(O)cc(OC)c1Oc1cc(C)cc(O)c1C(=O)O	MCF10A rerep inconclusive, KB-3-1 tox inconclusive, HT1080 IDH1KD tx inconclusive, HT1080-NT tox 23µM, SW480 rereplic inconclusive
N#C/C(=N\Nc1ccc(S(=O)(=O)N2CCc3ccccc32)cc1)C(N)=S	KB-3-1 tox inconclusive, HT1080 IDH1KD tx 9.2µM, HT1080-NT tox 10.3µM
COc1ccccc1NS(=O)(=O)c1cc([N+](=O)[O-])ccc1N/N=C/c1c[nH]c2ccccc12	MCF10A rerep 8.2µM, KB-3-1 tox inconclusive, HT1080 IDH1KD tx inconclusive, KB-V1 cytotox inconclusive, HT1080-NT tox inconclusive, SW480 rereplic inconclusive
Cc1cc(N2CCOCC2)n2ncc(-c3ccc(Cl)cc3)c2n1	SW480 rereplic 20.6µM
COc1ccc(N(C(=O)C(C)C)S(=O)(=O)c2ccc(Cl)cc2)cc1	HT1080 IDH1KD tx inconclusive, KB-V1 cytotox 18µM
O=C(c1ccccc1)c1coc2c1C(=O)c1ccccc1C2=O	MCF10A rerep inconclusive, HT1080 IDH1KD tx 18µM, HT1080-NT tox 16µM
O=C(N/N=C/c1ccc(N2CCOCC2)o1)c1cccc(C(F)(F)F)c1	MCF10A rerep 21µM, SW480 rereplic inconclusive
Nc1nc(Nc2ccc(Cl)cc2)nc2ccccc12	KB-V1 cytotox 18µM
CN(C)c1ccc(Nc2nc(N)c3ccccc3n2)cc1	KB-3-1 tox inconclusive, HT1080 IDH1KD tx inconclusive, KB-V1 cytotox inconclusive, HT1080-NT tox inconclusive
COc1cc(OC)cc(-c2c(-c3cccs3)c3cc(-c4ccc(OC)c(OC)c4)ccc3n2C)c1	MCF10A rerep 16µM, HT1080-NT tox inconclusive
COc1cc(NC(=O)CCc2c(C)nc3c(c(C)nn3-c3ccccc3)c2C)cc(OC)c1OC	none (no result: MCF10A rerep, HT1080 IDH1KD tx, HT1080-NT tox, SW480 rereplic)
O=C(c1cc(COc2ccc(F)cc2F)on1)N1CCN(C2CCCC2)C(=O)C1	KB-V1 cytotox 5.17µM
Cc1ccccc1-n1sc2cc(F)ccc2c1=O	MCF10A rerep 16.4µM, KB-3-1 tox inconclusive, HT1080 IDH1KD tx 20.6µM, KB-V1 cytotox inconclusive, HT1080-NT tox 18.4µM, SW480 rereplic inconclusive
CC1CCN(Cc2nnnn2CCCC(=O)N(C)C(C)c2ccccn2)CC1 (centres undefined)	none
COc1ccc(S(=O)(=O)Nc2c(C)nn(C)c2C)cc1Br	none
O=C(OCc1cccc(Cl)c1)c1cc([N+](=O)[O-])ccc1N1CCOCC1	MCF10A rerep inconclusive, KB-3-1 tox inconclusive, HT1080 IDH1KD tx inconclusive, KB-V1 cytotox inconclusive, SW480 rereplic inconclusive
Cc1nc(NC(=O)c2ccco2)sc1C(=O)O	KB-3-1 tox 13µM, HT1080 IDH1KD tx 23.1µM, KB-V1 cytotox 4.61µM, HT1080-NT tox 23.1µM
O=C(COC(=O)COc1cccc(C(F)(F)F)c1)NC1CCCC1	MCF10A rerep inconclusive
C/C(CC(=O)Nc1ccc(C)c(Cl)c1)=N\NC(=O)c1ccco1	MCF10A rerep 18.4µM, KB-V1 cytotox inconclusive
COC(=O)c1sc(NC(=O)c2ccco2)nc1C	none
CCC(C)c1ccc(NC(=O)C2CCCN(c3ncccn3)C2)cc1 (centres undefined)	MCF10A rerep inconclusive, KB-3-1 tox 10µM, HT1080 IDH1KD tx inconclusive, KB-V1 cytotox 7.9µM, HT1080-NT tox inconclusive
CCN1CCSc2ccc(C(=O)NC(C)c3ccccc3)cc21 (centres undefined)	none (no result: MCF10A rerep, HT1080 IDH1KD tx, HT1080-NT tox, SW480 rereplic)
O=C(CCc1ccccc1)NNC(=S)NC(=O)c1ccccc1	MCF10A rerep 3.3µM, HT1080 IDH1KD tx 11µM, KB-V1 cytotox inconclusive, HT1080-NT tox inconclusive, SW480 rereplic 3.7µM
Cc1cccc2cc(CN(CC3CCCO3)C(=S)NCc3ccco3)c(=O)[nH]c12 (centres undefined)	HT1080 IDH1KD tx inconclusive, KB-V1 cytotox 4.11µM, SW480 rereplic inconclusive
COc1ccc(C(=O)C(OC(=O)c2ccccc2Cl)c2ccccc2)cc1 (centres undefined)	none
Cc1ccccc1OCC(=O)N1N=C(c2cccnc2)CC1(O)C(F)(F)F (centres undefined)	KB-V1 cytotox 20.6µM
O=C1COc2cc(S(=O)(=O)CCC(=O)N3CCN(c4ccccc4)CC3)c(Cl)cc2N1	none (no result: MCF10A rerep, HT1080 IDH1KD tx, HT1080-NT tox, SW480 rereplic)
COc1cccc(CN2CCN(C(=O)c3ccco3)CC2)c1	MCF10A rerep 0.58µM
